Assay results from PubChem BioAssay.
Records with an inconclusive call do not appear. Active and inactive are the calls of the source. Unless noted, no rule for the calls is given here.

Assays:
[1] = rapamycin-like changes in RPL19A-GFP expression – cell-based, S. cerevisiae, multiplex flow cytometry, primary screen (AID 1862; in the data active = percent of DMSO control GFP below about 86%;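 also: lower values mimic rapamycin by blocking the RPL19A rise seen in DMSO cells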); conditions: S. cerevisiae RPL19A-GFP strain, flow cytometry fluorescence, 3 h; at 10 µM; stronger effect = lower value
[2] = TOR pathway GLN3 branch reporter MEP2-GFP changes – S. cerevisiae, multiplex flow cytometry, primary screen (AID 1867;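 active = GFP response, as percent of the DMSO control, above the screen-wide mean plus 3 SD, about 139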;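 also: median GFP channel fluorescence of barcode-gated MEP2-GFP cells measured by flow cytometry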); conditions: S. cerevisiae MEP2-GFP strain, 3 h, at 10 µM, stronger effect = higher value
[3] = TOR pathway RTG branch CIT2 reporter changes – S. cerevisiae, GFP fusion, multiplex flow cytometry, primary screen (AID 1870;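 active = percent response above a set limit, the screen-wide mean plus 3 SD, cut at about 130% in these data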;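 also: barcoded CIT2-GFP strain pooled with four other GFP strains with rapamycin as positive control; median GFP fluorescence per well over plate mean of DMSO wells so 100% = DMSO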); conditions: S. cerevisiae CIT2-GFP expression, 3 h, at 10 µM, stronger effect = higher value
[4] = TOR pathway LAP4-GFP level changes – S. cerevisiae, multiplex flow cytometry, primary screen (AID 1873;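 active = GFP signal, as percent of the solvent control, above the screen mean plus 3 SD, about 149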); conditions: S. cerevisiae LAP4-GFP expression, 3 h, at 10 µM, stronger effect = higher value
[5] = yeast AGP1-GFP level changes, GLN3 branch – cell-based, multiplex flow cytometry, S. cerevisiae, primary screen (AID 1887;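 active = GFP signal above the screen-wide mean plus 3 SD, that is over about 124.5% of the solvent control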;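 also: AGP1-GFP fusion strain of S. cerevisiae within a five-strain barcoded multiplex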); conditions: 3 h, at 10 µM, stronger effect = higher value
[6] = reduced mouse 2C T cell binding to pMHC/ICAM-1 vesicles – MLPCN validation set, flow cytometry, LFA-1/ICAM-1 modulator project, pilot screen (AID 2523;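 active = response below a set limit, under 55% cells CD8-positive and vesicle-bound, and CD8 cells' 90th-percentile brightness under 279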;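 as to vesicle binding response: mean PE anti-B7-1 fluorescence of CD8+ cells relative to row control; 100% = QL9-loaded vesicles with DMSO vehicle in the same plate row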); conditions: 2C mouse CD8+ T cells, at 7 µM, stronger effect = lower value; double positive events: measured here: CD8+/vesicle+ event percentage
[7] = biological target: Integrin beta-1 (Homo sapiens) + Integrin alpha-4 (Homo sapiens) (UniProt P13612+P05556); assay: alpha4beta1 integrin LIBS antibody binding reduction – U937 cells, HUTS-21 mAb, flow cytometry, validation set, VLA-4 allosteric modulator project, pilot screen (AID 2674;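 active = inhibition above 50%, about 3 SD of the validation set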;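 also: antibody binding induced by the VLA-4 ligand LDV present at three times its Kd; 0% = LDV ligand with antibody and no compound and 100% = antibody without LDV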); conditions: HUTS-21 LIBS mAb binding, at 6.7 µM, stronger effect = higher value
Sequence of Integrin beta-1 (Homo sapiens) + Integrin alpha-4 (Homo sapiens) (P05556 whole entry, looked up): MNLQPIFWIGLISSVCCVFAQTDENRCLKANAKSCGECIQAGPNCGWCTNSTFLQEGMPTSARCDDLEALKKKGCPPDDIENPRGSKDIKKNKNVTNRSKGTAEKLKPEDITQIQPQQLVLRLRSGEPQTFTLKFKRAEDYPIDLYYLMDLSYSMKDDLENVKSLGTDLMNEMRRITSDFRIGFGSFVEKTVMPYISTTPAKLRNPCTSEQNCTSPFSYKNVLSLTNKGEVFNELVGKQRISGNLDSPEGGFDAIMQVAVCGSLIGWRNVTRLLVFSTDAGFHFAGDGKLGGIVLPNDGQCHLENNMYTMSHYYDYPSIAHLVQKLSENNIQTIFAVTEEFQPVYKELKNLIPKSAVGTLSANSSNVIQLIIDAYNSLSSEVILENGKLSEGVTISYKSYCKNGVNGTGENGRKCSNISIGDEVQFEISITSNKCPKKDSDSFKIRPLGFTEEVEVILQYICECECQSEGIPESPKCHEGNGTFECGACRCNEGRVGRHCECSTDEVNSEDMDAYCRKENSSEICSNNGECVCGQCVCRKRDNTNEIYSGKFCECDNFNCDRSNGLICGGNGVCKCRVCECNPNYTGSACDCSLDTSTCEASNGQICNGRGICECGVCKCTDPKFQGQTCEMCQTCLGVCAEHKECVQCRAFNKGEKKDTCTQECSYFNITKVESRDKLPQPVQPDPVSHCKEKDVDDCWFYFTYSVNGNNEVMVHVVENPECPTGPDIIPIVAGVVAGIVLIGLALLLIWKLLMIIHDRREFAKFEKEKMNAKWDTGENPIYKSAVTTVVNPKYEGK
Sequence of Integrin beta-1 (Homo sapiens) + Integrin alpha-4 (Homo sapiens) (P13612 whole entry, looked up): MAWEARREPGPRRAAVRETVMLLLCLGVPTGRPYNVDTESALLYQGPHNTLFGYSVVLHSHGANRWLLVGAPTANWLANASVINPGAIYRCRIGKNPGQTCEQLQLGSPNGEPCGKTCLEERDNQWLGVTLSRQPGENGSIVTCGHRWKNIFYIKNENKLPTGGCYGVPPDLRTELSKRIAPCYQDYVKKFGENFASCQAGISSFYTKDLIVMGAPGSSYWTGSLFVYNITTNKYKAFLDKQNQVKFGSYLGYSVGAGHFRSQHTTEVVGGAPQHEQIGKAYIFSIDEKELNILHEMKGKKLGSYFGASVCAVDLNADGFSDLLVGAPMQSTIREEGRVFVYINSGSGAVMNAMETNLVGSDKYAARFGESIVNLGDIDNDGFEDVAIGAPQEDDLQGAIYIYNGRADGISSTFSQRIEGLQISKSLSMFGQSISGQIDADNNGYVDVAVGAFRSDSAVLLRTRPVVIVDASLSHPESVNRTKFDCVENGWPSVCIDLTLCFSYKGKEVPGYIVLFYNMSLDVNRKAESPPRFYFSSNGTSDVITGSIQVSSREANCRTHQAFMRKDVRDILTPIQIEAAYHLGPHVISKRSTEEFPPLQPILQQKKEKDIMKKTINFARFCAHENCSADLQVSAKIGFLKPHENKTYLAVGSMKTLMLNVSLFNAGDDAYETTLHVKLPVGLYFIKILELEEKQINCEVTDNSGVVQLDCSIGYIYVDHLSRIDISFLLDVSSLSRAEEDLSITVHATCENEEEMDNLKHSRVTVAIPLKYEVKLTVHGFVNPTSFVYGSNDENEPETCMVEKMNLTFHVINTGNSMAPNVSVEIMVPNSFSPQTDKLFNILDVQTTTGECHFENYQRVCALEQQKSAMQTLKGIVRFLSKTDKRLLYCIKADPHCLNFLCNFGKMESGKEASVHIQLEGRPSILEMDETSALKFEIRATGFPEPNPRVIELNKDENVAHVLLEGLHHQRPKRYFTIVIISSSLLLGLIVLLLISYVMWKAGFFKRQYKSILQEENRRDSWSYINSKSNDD

[8] = calorie-restriction mimetic ROS inhibitors, yeast – validation compound set, pilot screen (AID 2706;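 active = superoxide response below 65% of plate, a cut near 3 SD across the whole screen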;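 also: yeast exposed to compound for one week at 30 degrees C before staining; 100% = mean of all compound wells on the same plate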); conditions: S. cerevisiae aging, superoxide DHE fluorescence; at 10 µM; stronger effect = lower value
[9] = biological target: Beta-adrenergic receptor kinase 1 (Homo sapiens) (UniProt P25098); assay: GRK2 binders displacing RNA aptamer, biochemical, validation, human GRK2, bead flow cytometry (AID 488806;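 active = aptamer binding inhibition above 30%, about 3 SD of noise from non-fluorescent compounds; inactive = inhibition at or below 30%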); conditions: bead-bound GRK2, FAM-aptamer displacement, at 10 µM, stronger effect = higher value
Sequence of Beta-adrenergic receptor kinase 1 (Homo sapiens) (P25098 whole entry, looked up): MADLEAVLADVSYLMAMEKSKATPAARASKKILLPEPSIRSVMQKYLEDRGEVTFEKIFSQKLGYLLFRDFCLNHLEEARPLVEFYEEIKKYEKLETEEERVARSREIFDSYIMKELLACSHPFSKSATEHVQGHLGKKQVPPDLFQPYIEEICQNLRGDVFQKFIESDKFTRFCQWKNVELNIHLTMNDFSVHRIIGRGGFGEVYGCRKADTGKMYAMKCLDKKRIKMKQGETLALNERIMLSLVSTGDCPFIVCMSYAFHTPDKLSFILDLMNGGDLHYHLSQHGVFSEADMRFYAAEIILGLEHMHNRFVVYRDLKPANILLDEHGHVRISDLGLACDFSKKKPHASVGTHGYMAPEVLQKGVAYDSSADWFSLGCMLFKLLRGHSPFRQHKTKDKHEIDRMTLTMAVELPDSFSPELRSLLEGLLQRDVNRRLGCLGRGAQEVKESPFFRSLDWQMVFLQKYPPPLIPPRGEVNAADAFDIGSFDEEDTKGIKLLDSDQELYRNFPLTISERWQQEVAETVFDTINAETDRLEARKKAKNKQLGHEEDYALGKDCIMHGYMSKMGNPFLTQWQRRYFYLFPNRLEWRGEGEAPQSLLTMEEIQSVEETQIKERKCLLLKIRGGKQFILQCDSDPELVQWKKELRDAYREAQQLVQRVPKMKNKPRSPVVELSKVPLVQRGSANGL

[10] = biological target: Beta-2 adrenergic receptor (Homo sapiens) (UniProt P07550); assay: agonist-induced loss of surface beta2AR – cell-based, FAP fluorogen, flow cytometry, validation set, pilot screen (AID 504459;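 active = percent response above 42, roughly 3 SD of non-fluorescent test compounds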;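 also: agonist-driven loss of surface beta2AR via internalization measured by FAP dye flow cytometry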); conditions: Am2.2-beta2AR cells, at 10 µM, stronger effect = higher value
Sequence of Beta-2 adrenergic receptor (Homo sapiens) (P07550 whole entry, looked up): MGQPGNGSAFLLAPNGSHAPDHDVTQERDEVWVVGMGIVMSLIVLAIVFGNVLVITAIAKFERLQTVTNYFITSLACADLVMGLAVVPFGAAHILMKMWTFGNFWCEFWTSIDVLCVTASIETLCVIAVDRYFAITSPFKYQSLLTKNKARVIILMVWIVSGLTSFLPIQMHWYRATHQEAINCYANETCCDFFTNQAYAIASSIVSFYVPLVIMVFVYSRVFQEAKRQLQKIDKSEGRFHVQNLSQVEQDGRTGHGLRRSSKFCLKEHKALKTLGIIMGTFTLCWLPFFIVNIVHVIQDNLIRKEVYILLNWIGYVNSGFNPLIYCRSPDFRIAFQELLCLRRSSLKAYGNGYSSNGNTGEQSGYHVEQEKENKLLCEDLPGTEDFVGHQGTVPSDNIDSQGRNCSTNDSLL

[11] = biological target: AP-2 complex subunit beta (Homo sapiens) (UniProt P63010); assay: beta-arrestin/AP2 interaction blockers – biochemical, validation set, GST-AP2 beads, flow cytometry, pilot screen (AID 504541;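 active = inhibition above 54%, about 3 SD of non-fluorescent compounds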;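 also: AP2 carries R879A mutation and is captured from E. coli lysate; bead-bound FITC arrestin peptide fluorescence measuring arrestin peptide binding to AP2; 0% = DMSO wells and 100% = excess unlabeled arrestin peptide control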); conditions: FITC arrestin peptide, at 10 µM, stronger effect = higher value
[12] = cytosolic pH regulators acting via V-ATPase – S. cerevisiae, pHLuorin, HTS validation (AID 504600; in the data active = response above about 15%;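 also: plate controls were DMSO for no effect and reference compound for full effect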); conditions: V-ATPase proton transport, at 10 µM, stronger effect = higher value
[13] = tested on: anti-desmoglein-3 scFv antibody binding to human DSG3; assay: blockers of pathogenic pemphigus antibody–desmoglein-3 binding – biochemical, validation compound set, bead-based, flow cytometry, pilot screen (AID 588368;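 active = binding below the plate cutoff, the plate median minus 3 SD, with a reading above zero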;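 also: signal is the median channel fluorescence of bead-bound GFP antibody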); conditions: Protein G beads, DSG3-Fc, scFv-GFP binding, at 10 µM, stronger effect = lower value
[14] = tested on: Botulinum neurotoxin type F light chain protease (Clostridium botulinum); assay: Clostridium botulinum type F light chain protease inhibitors, microsphere substrate cleavage, validation (AID 588459); conditions: multiplex microsphere protease substrate cleavage assay, flow cytometry; at 10 µM; stronger effect = higher value
[15] = biological target: Botulinum neurotoxin type A (Clostridium botulinum) (UniProt P0DPI0); assay: BoNT/A light chain protease inhibitors, biochemical, multiplex microsphere flow cytometry, validation set (AID 588460); conditions: at 10 µM, stronger effect = higher value
[16] = biological target: Lethal factor (Bacillus anthracis) (UniProt P15917); assay: Bacillus anthracis lethal factor inhibition, microsphere flow cytometry protease assay, validation at 10 µM (AID 588461); conditions: multiplex microsphere protease cleavage assay, stronger effect = higher value
Sequence of Lethal factor (Bacillus anthracis) (P15917 whole entry, looked up): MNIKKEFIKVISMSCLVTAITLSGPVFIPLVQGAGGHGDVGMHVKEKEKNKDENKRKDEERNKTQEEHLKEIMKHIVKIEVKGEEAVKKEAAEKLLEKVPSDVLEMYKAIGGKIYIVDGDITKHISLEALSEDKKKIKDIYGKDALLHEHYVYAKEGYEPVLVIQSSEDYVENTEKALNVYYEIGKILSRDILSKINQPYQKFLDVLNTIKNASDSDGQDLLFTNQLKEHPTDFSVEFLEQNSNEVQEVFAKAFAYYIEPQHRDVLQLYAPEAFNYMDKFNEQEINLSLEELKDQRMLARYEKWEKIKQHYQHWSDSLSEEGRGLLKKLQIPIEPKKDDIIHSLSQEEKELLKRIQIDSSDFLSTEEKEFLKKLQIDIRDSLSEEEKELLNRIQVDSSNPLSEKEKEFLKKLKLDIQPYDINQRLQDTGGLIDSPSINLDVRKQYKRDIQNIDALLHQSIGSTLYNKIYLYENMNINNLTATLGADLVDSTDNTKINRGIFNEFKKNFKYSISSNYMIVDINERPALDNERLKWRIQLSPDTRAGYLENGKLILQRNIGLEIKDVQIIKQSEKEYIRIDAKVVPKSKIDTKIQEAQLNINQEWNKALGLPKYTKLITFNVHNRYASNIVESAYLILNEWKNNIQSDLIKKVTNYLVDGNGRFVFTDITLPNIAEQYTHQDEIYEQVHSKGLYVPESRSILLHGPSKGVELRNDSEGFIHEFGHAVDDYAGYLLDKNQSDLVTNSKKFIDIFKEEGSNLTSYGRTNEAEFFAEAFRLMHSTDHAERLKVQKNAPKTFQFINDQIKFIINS

[17] = Nile Red efflux blockade in pump-expressing yeast – validation compound set, multiplex, phenotypic, pilot screen (AID 588506;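 active = efflux inhibition above 0.42, the validation set average plus 4 SD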;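 also: Nile Red retained in cells so higher fluorescence means more efflux inhibition; 0 = negative control wells and 1 = enniatin B 25 µM full block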); conditions: S. cerevisiae pump-expressing triplex, Nile Red efflux flow cytometry; at 10 µM; stronger effect = higher value
[18] = biological target: ATP-binding cassette sub-family B member 6 (Homo sapiens) (UniProt Q9NP58); assay: blockers of ABCB6-driven porphyrin uptake – K562-ABCB6 cells, flow cytometry, validation set, pilot screen (AID 588550;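 active = inhibition above the screen-wide mean plus 3 SD, about 51%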;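 also: 0% = DMSO wells and 100% = benzethonium chloride 70 µM positive control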); conditions: K562-ABCB6 porphyrin accumulation, 1 h, at 10 µM, stronger effect = higher value
Sequence of ATP-binding cassette sub-family B member 6 (Homo sapiens) (Q9NP58 whole entry, looked up): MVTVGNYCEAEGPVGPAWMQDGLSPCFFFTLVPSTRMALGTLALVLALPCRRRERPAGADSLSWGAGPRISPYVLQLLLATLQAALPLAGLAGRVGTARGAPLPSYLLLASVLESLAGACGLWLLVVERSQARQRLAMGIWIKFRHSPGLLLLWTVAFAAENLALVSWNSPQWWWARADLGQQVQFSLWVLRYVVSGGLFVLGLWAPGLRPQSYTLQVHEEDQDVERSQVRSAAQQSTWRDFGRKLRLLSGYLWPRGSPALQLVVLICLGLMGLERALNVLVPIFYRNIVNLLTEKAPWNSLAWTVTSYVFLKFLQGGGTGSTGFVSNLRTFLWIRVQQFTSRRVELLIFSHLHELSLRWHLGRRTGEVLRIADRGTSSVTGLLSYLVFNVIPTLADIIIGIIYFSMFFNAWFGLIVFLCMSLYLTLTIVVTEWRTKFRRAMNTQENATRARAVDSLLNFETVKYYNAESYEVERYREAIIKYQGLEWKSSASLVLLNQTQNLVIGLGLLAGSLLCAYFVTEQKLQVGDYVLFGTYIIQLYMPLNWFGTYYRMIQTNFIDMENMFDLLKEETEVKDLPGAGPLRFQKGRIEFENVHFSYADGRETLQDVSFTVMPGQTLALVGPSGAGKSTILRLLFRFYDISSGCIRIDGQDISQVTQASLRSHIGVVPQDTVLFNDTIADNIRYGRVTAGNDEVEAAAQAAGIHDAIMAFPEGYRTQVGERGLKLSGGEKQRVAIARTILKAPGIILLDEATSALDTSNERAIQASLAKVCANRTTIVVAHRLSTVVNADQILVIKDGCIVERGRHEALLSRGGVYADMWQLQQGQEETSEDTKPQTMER

[19] = AML differentiation inducers, ER-HoxA9 marrow cells – cell-based, GFP/MAC1 double positive, flow cytometry, validation set, primary screen (AID 588685;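 active = differentiation response of at least 50%, scaled between solvent and reference control, from cells with both markers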;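 also: compound exposure lasts four days before antibody staining and flow analysis; 0% = DMSO wells and 100% = 5 µM fulvestrant positive control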); conditions: stronger effect = higher value

| Structure (SMILES) | percent of DMSO control GFP [1] | GFP response vs DMSO [2] | percent response of DMSO control [3] | GFP response vs DMSO [4] | GFP response, % of DMSO [5] | double positive events [6] [%] | vesicle binding response [6] | inhibition [7] | superoxide response (% of plate) [8] | aptamer binding inhibition [9] | response [10] | inhibition [11] | response [12] | binding (% of control) [13] | inhibition [14] | inhibition [15] | inhibition [16] | efflux inhibition (fraction of control) [17] | inhibition [18] | differentiation response [19] |
| --- | --- | --- | --- | --- | --- | --- | --- | --- | --- | --- | --- | --- | --- | --- | --- | --- | --- | --- | --- | --- |
| Clc1ccc(C2NCCc3[nH]cnc32)cc1 (stereo not given) | 104% (inactive) | 98.3% (inactive) | 101% (inactive) | 92% (inactive) | 104% (inactive) | 60.8 | 244% (inactive) | -1.49% (inactive) | 94.4% (inactive) | -1% (inactive) | -11.3% (inactive) | -2.42% (inactive) | 0.96% (inactive) | 100% (inactive) | 1.1% (inactive) | 0.7% (inactive) | -5.5% (inactive) | -0.1 (inactive) | 1% (inactive) | -5.62% (inactive) |
| Cc1ccsc1C(=O)C1CCCN(Cc2cc3ccccc3o2)C1 (stereo not given) | 102% (inactive) | 98.3% (inactive) | 114% (inactive) | 85.5% (inactive) | 102% (inactive) | 59.8 | 51.3% (inactive) | 8.88% (inactive) | 97.5% (inactive) | 1% (inactive) | -13% (inactive) | 5.6% (inactive) | -0.26% (inactive) | 96.9% (inactive) | 2.8% (inactive) | -0.7% (inactive) | -1% (inactive) | -0.2 (inactive) | -3% (inactive) | -4.64% (inactive) |
| Cc1cc(OCc2cc(C(=O)O)oc2C)c2c3c(c(=O)oc2c1)CCCC3 | 104% (inactive) | 97.2% (inactive) | 114% (inactive) | 96.6% (inactive) | 101% (inactive) | 66.4 | 282% (inactive) | 7.85% (inactive) | 90.3% (inactive) | 4% (inactive) | -5.78% (inactive) | -4.24% (inactive) | -0.71% (inactive) | 97.1% (inactive) | -2% (inactive) | -0.5% (inactive) | -8.8% (inactive) | -0.01 (inactive) | 6% (inactive) | 6.11% (inactive) |
| C[N+]1(C)C2CCC1CC(OC(=O)C(CO)c1ccccc1)C2 (stereo not given) | 106% (inactive) | 99.3% (inactive) | 112% (inactive) | 88.1% (inactive) | 105% (inactive) | 61.8 | 233% (inactive) | -6.68% (inactive) | 105% (inactive) | 5% (inactive) | -0.63% (inactive) | 6.92% (inactive) | -1.74% (inactive) | 98% (inactive) | -5.3% (inactive) | -0.6% (inactive) | 2.6% (inactive) | 0.05 (inactive) | -4% (inactive) | -6.6% (inactive) |
| CN1C(=O)N(C)C(=O)C2(Cc3ccccc3N3CCOCC32)C1=O (stereo not given) | 101% (inactive) | 103% (inactive) | 102% (inactive) | 93.7% (inactive) | 99.9% (inactive) | 64.2 | 3430% (inactive) | 8.28% (inactive) | 109% (inactive) | 0% (inactive) | 4.14% (inactive) | -5.91% (inactive) | 0.7% (inactive) | 102% (inactive) | 5% (inactive) | 0.6% (inactive) | 1.1% (inactive) | 0.62 (active) | 5% (inactive) | 0% (inactive) |
| c1ccc2c(c1)Nc1ccccc1S2 | 92.8% (inactive) | 139% (inactive) | 95.2% (inactive) | 81.4% (inactive) | 84.7% (inactive) | 61.9 | 121% (inactive) | 12.3% (inactive) | 81.7% (inactive) | 2% (inactive) | 1.66% (inactive) | 9.01% (inactive) | -2.45% (inactive) | 100% (inactive) | -1.5% (inactive) | 0.5% (inactive) | -2.6% (inactive) | 0.27 (inactive) | 9% (inactive) | 1.64% (inactive) |
| C=C1CC[C@@]2(O)[C@H]3Cc4ccc(O)c5c4[C@@]2(CCN3CC2CC2)[C@H]1O5 | 107% (inactive) | 95.1% (inactive) | 109% (inactive) | 90.1% (inactive) | 102% (inactive) | 64.3 | 1650% (inactive) | 14.1% (inactive) | 98.9% (inactive) | -2% (inactive) | -8.78% (inactive) | -7.26% (inactive) | 5.8% (inactive) | 99% (inactive) | 2.7% (inactive) | -0.2% (inactive) | 8.1% (inactive) | -0.26 (inactive) | 13% (inactive) | 10% (inactive) |
| C[C@@H]1O[C@@H](O[C@H]2C[C@@H](O)[C@]3(CO)[C@H]4[C@H](O)C[C@]5(C)[C@@H](C6COC(=O)C6)CC[C@]5(O)[C@@H]4CC[C@]3(O)C2)[C@H](O)[C@H](O)[C@H]1O (stereo not given in full) | 97.3% (inactive) | 102% (inactive) | 105% (inactive) | 112% (inactive) | 119% (inactive) | 62.7 | 183% (inactive) | 6.55% (inactive) | 94.2% (inactive) | 1% (inactive) | -12.8% (inactive) | -5.57% (inactive) | -2.1% (inactive) | 104% (inactive) | -0.5% (inactive) | -0.7% (inactive) | 3.5% (inactive) | -0.04 (inactive) | -3% (inactive) | -4% (inactive) |
